PfHsp90 yeast 2: inhibits growth of yeast expressing Plasmodium falciparum Hsp90; S. cerevisiae expressing PfHsp90, BacTiter-Glo ATP, 48 h; yeast lacking PDR1 and PDR3 efflux regulators; inhibition, % at 9.4 µM; 0.32% of 310,000 active;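 active = every replicate shows inhibition above about 80%, whatever the replicate mean, limit read from the data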;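 note: 0% = DMSO neutral controls and 100% = 20 µM radicicol positive controls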
B2AR ag: activates human beta-2 adrenergic receptor causing internalization; P07550; Am2.2-beta2AR cells, FAP receptor internalization, flow cytometry; response, % (concentration not given with the values); 0.43% of 340,000 active;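 active = response above a set limit, near 3 SD of response in nonfluorescent compounds, cut at about 42% in these data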
Target sequence (P07550 whole entry, looked up): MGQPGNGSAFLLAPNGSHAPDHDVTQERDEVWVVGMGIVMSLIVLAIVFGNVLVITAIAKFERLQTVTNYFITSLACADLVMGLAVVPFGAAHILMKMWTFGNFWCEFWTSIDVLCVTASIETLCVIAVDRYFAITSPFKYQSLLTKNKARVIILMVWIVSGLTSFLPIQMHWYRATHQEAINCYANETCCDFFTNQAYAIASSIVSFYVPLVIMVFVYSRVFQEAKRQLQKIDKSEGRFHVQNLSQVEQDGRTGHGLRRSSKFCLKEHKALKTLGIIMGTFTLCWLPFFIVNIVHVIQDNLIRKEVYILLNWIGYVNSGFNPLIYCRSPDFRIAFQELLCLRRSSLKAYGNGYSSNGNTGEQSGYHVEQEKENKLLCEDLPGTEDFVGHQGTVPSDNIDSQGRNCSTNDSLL
tim23-1 inh: inhibits growth of tim23-1 mutant yeast; inhibition, % at 20 µM; AID 463212; S. cerevisiae tim23-1 growth, BacTiter-Glo luminescence, 24 h; 1.3% of 330,000 active;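 active = growth inhibition of the mutant yeast at or above 50%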;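 note: temperature-sensitive mutant grown at 25 °C; plate controls were DMSO-treated mutant yeast for no effect and medium wells lacking yeast for full effect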
tim10-1 inh: tim10-1 yeast growth inhibition. 2.2% of 330,000 active. S. cerevisiae tim10-1 ts strain growth, BacTiter-Glo, 24 h. inhibition, % at 20 µM. AID 463190;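 active = inhibition of at least 40%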;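 note: mutant grown at 25 °C; 0% = DMSO wells with yeast and 100% = wells holding no yeast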
TIM10 inh: growth inhibitors of TIM10 yeast strain. inhibition, % at 10 µM. 1.4% of 330,000 active. S. cerevisiae TIM10 strain growth, BacTiter-Glo luminescence, 24 h;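 active = inhibition of 40% or more at the single tested concentration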;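 note: wild-type TIM10 isogenic control strain grown at permissive 25 °C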
tim10-1 confirm: tim10-1 yeast growth inhibition, confirmed; shares compounds with tim10-1 inh; S. cerevisiae tim10-1 ts strain growth, BacTiter-Glo, 24 h; inhibition, % at 20 µM; 56% of 7,400 active; AID 463213;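 active = inhibition of yeast growth at or above a set limit in either of two repeat tests at 20 µM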;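 note: tim10-1 mutant grown at permissive 25 °C to find synthetic lethal compounds; 0% = DMSO yeast wells and 100% = medium wells without yeast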
TIM10 conf: TIM10 yeast growth inhibition, confirmed | AID 463215 | inhibition, % at 10 µM | shares compounds with TIM10 inh | S. cerevisiae tim10 strain growth, BacTiter-Glo luminescence, 24 h | 63% of 4,600 active;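 active = inhibition of yeast growth at or above a set limit in either of two replicates at 10 µM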;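 note: this counterscreen used the strain with wild-type TIM10; 0% = yeast with DMSO and 100% = medium wells lacking yeast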
tim23-1 confirm: confirmation of tim23-1 mutant yeast growth inhibitors; shares compounds with tim23-1 inh; S. cerevisiae tim23-1 growth, BacTiter-Glo luminescence, 24 h; inhibition, % at 20 µM; 83% of 4,400 active; AID 463218;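 active = inhibition above about 39% in either of two replicate wells at 20 µM, limit read from the data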;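 note: temperature-sensitive tim23-1 mutant grown at 25 °C; 0% = DMSO wells with yeast and 100% = medium wells without yeast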
An asterisk follows results filed as active; . = not tested or not shown. Most compounds without a hit are left out; they make up all but 3.8% or so of the library.

SMILES | PfHsp90 yeast 2 | B2AR ag | tim23-1 inh | tim10-1 inh | TIM10 inh | tim10-1 confirm | tim23-1 confirm | others
COc1cccc(C2=CC(=O)CC(C)(C)C2)c1OC | -1 | -2 | 21 | 12 | 5 | . | .
Cc1cc(Nc2ccccc2)nc(-c2ccccc2O)n1 | -58 | 2 | 65* | 63* | 56* | 55* | 68* | TIM10 conf=66*
CCOc1ccc(N2CC(C(=O)NC3CCSC3=O)CC2=O)cc1 (stereo unspecified) | -3 | 1 | 14 | 6 | 3 | . | .
CCOc1ccccc1N(CC(=O)NC1CCCC1)S(=O)(=O)c1ccc(C)cc1 | 6 | 1 | 35 | 10 | 5 | . | .
CCCCNC(=O)n1c(SC)nc2ccccc21 | 6 | -11 | 22 | 18 | -10 | . | .
Cc1ccc(CNc2oc(-c3ccco3)nc2C#N)cc1 | -26 | -4 | 33 | 12 | 11 | . | .
CCCCCCCCCCC[N+](C)(C)CC/C=C1/c2ccccc2Sc2ccc(Cl)cc21 | 107* | 0 | 89* | 98* | 82* | 97* | 94* | TIM10 conf=82*
CCOc1ccc(NC(C)c2cc(Cl)ccc2O)cc1 (stereo unspecified) | 9 | 21 | 16 | 26 | 17 | . | .
Cc1nc(-c2cccnc2)sc1C(=O)Nc1ccc(Cl)cc1 | 0 | -6 | 17 | 39 | -19 | . | .
CN1c2ccccc2C(C)(C)C12C=Cc1cc(O)ccc1O2 (stereo unspecified) | . | 6 | 55* | 52* | 43* | 41* | 52* | TIM10 conf=42*
O=C(CC(O)c1ccccc1)Nc1ccccn1 (stereo unspecified) | -64 | -6 | . | . | . | . | .
O=C(CN1C(=O)NC2(CCCCC2)C1=O)NCC(=O)Nc1ccc(F)c(F)c1 | -6 | 1 | 0 | -6 | -3 | . | .
O/N=C/c1ccccc1Oc1ccc(Cl)cc1 | 3 | -3 | 11 | -65 | -26 | . | .
Cn1c(N2CCC(C(N)=O)CC2)nc2c1c(=O)n(Cc1ccc(Cl)cc1)c(=O)n2C | 30 | 3 | 8 | 13 | 9 | . | .
C[C@@H]1CC=C[C@H]2[C@H]1C(=O)N(Cc1ccccc1)[C@H]2c1ccc2ccccc2c1Br | -38 | -2 | 64* | 69* | 65* | 73* | 71* | TIM10 conf=56*
COc1ccc(-c2cc(C(=O)OCC(=O)N(C)C)c3ccccc3n2)cc1 | -1 | 2 | 30 | 18 | 19 | . | .
COc1ccc(CCNc2oc(-c3ccco3)nc2C#N)cc1 | -13 | -12 | 64* | 42* | 52* | -5 | 68* | TIM10 conf=37*
CCCCn1c(-c2cccs2)nc2nc3ccccc3nc21 | . | -19 | 52* | 51* | 31 | 36* | 66*
COc1cc(CC(=O)OCC(=O)N2CCCCC2)cc(OC)c1OC | 3 | 1 | 5 | 2 | -16 | . | .
Cn1c(N)c(C(=O)CSc2nnc(-c3c[nH]c4ccccc34)n2C2CC2)c(=O)[nH]c1=O | -21 | -1 | 8 | -4 | 4 | . | .
O=S(=O)(c1ccc(NC(=S)Nc2ccccc2)cc1)N1CCOCC1 | -19 | 11 | 26 | 14 | 4 | . | .
CCN1/C(=C/c2ccc3cc(C)ccc3[n+]2CC)Sc2ccccc21 | 92* | . | 35 | 65* | 66* | 45* | . | TIM10 conf=75*
CC1CCN(C(=O)c2ccc3c(c2)NC(=O)/C(=C/c2ccccc2)S3)CC1 | -17 | 9 | 50* | 42* | -7 | 1 | 47*
O=C(O)c1ccccc1-c1cc2ccccc2[nH]1 | -13 | 9 | -3 | -21 | -11 | . | .
N#Cc1cc(C(=O)c2cc(Cl)ccc2O)cn(-c2ccccc2)c1=O | -16 | 0 | 42 | 38 | 24 | . | .
SMILES | PfHsp90 yeast 2 | B2AR ag | tim23-1 inh | tim10-1 inh | TIM10 inh | tim10-1 confirm | tim23-1 confirm | others
CCCCOC(=O)Sc1nc2ccccc2o1 | -45 | 10 | 74* | 49* | 64* | 49* | 44* | TIM10 conf=43*
Oc1ccc2ccccc2c1C=NC1CCCCC1 | 26 | 10 | 55* | 41* | 18 | 14 | 53*
O=C(Cc1cccc(C(F)(F)F)c1)Nc1ccc(S(=O)(=O)N2CCCC2)cc1 | 11 | -6 | 8 | 28 | 8 | . | .
Oc1ccccc1-c1cc(-c2ccccc2Cl)[nH]n1 | . | -10 | 76* | 73* | 64* | 53* | 12 | TIM10 conf=58*
Cc1ccc(/C=N/Nc2ccc(C(=O)O)cc2)o1 | -19 | 3 | 18 | 6 | 1 | . | .
O=C(Nc1ccc(Cl)cc1)C(Cl)C(=O)c1ccccc1 (stereo unspecified) | 71 | 26 | 70* | 55* | 59* | 56* | 76* | TIM10 conf=81*
CC(C)c1ccc(NC(=O)/C(C#N)=C/c2ccncc2)cc1 | 22 | 20 | 78* | 54* | 27 | 15 | 55*
O=[N+]([O-])c1ccc(COc2cccc(CN3CCCCC3)c2)cc1 | -23 | 0 | . | . | . | . | .
O=C(NCC(=O)N(c1ccc2c(c1)OCCO2)C(C(=O)NC1CCCC1)c1ccco1)c1ccco1 (stereo unspecified) | -1 | 4 | -2 | 22 | -8 | . | .
CCCNS(=O)(=O)c1cccc(C(=O)NNC(=O)c2cc(C)oc2C)c1 | . | -2 | -2 | 2 | -5 | . | .
CCOC(=O)C(=CNNc1cccc(Cl)c1)C(=O)OCC | 18 | 2 | 55* | 41* | 27 | 53* | 72*
CC1(C(=O)Nc2nnc(SCc3ccccc3)s2)Cc2ccccc2C(=O)O1 (stereo unspecified) | . | 1 | 52* | 47* | 33 | 50* | 42*
CCN(CC)C1CCCCC1NS(=O)(=O)c1ccc(Cl)cc1 (stereo unspecified) | -3 | 0 | -2 | 6 | -3 | . | .
O=C(ON=C1CCN(S(=O)(=O)c2ccccc2)CC1)c1cccc(Cl)c1 | . | -8 | 45 | 66* | 47* | 67* | . | TIM10 conf=55*
CCOc1ccccc1C(=O)N/N=C/c1coc2ccc(Cl)cc2c1=O | 23 | -8 | 68* | 67* | 71* | 54* | 69* | TIM10 conf=22
Cc1ccc(N2CCN(C(=O)c3cc(-c4ccc(F)cc4)[nH]c3C)CC2C)cc1 (stereo unspecified) | -55 | -8 | 74* | 52* | 32 | 51* | 55*
O=c1c2c3c(sc2ncn1/N=C/c1ccncc1)CCCC3 | 10 | 0 | 66* | 61* | 43* | 62* | 27 | TIM10 conf=50*
O=[N+]([O-])c1cnc(Nc2ccc(Cl)cn2)c([N+](=O)[O-])c1 | -41 | 2 | 73* | 73* | 50* | 69* | 81* | TIM10 conf=33*
O=C(Nc1ccc(OC(F)F)cc1)c1cc(S(=O)(=O)N2CCCCC2)ccc1N1CCOCC1 | -13 | 1 | 10 | 4 | 6 | . | .
Cc1ccc(C(=O)OCC(=O)N(C)c2ccccc2)c(C)c1 | -17 | -1 | 52* | 57* | 18 | 50* | 46*

Screening results deposited in PubChem by several laboratories.
